Measured values taken from PubChem BioAssay.
Activity calls are given as the source filed them.

How the values were obtained:
[1] = tested on: Plasmodium falciparum Sir2 (PF13_0152, Sir2A); test: Plasmodium falciparum Sir2A binding compounds – biochemical, small-molecule microarray, 635 nm fluorescence, primary screen (AID 1098); settings: fluorescence 635 nm, higher = more signal;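 also: score merges spot fluorescence intensity with its signal-to-noise ratio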
[2] = probe aDKK1 binding to arrayed compounds – biochemical, biotinylated probe, 635/667 nm fluorescence, primary screen (AID 1099); settings: small-molecule microarray, higher = more signal;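 also: score merges 667nm spot fluorescence with signal to noise across triplicate slides; reference of the scale not given here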
[3] = probe aCHRDL2 binding to arrayed compounds – biochemical, biotinylated probe, 635/667 nm fluorescence, primary screen (AID 1100); settings: small-molecule microarray, higher = more signal
[4] = change in splice reporter luminescence, either direction, cell-based, HEK293, spliceosome inhibition project, primary screen (AID 1101); settings: HEK293 splicing luciferase reporter, 24 h, higher = more signal, called active from +8 up or from −8 down;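 also: HEK293 cells carrying a splicing-competent luciferase reporter gene; test concentration not given here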
[5] = biological target: Fibroblast growth factor 10 (Homo sapiens) (UniProt O15520); test: compounds binding fibroblast growth factor 10 – biochemical, small-molecule microarray, 635 nm fluorescence, primary screen (AID 1102); settings: FGF10 binding, fluorescence 635 nm, higher = more signal
Fibroblast growth factor 10 (Homo sapiens), sequence (O15520 whole entry, looked up): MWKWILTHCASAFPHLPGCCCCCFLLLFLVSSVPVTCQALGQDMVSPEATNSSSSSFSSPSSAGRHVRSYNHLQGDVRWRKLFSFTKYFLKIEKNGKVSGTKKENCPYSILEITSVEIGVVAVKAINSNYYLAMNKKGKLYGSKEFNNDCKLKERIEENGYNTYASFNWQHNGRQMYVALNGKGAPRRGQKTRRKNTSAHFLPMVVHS

[6] = tested on: glycogen synthase kinase-3 (GSK3A per assay name; protocol says GSK3B); test: compounds binding glycogen synthase kinase-3 – biochemical, small-molecule microarray, 635 nm fluorescence, GSK3A, primary screen (AID 1103); settings: fluorescence 635 nm, higher = more signal; also: the record names both GSK3A and GSK3B
[7] = biological target: Epidermal growth factor receptor (Homo sapiens) (UniProt P00533); test: compounds binding epidermal growth factor receptor – biochemical, small-molecule microarray, 635 nm fluorescence, primary screen (AID 1104); settings: EGFR binding, higher = more signal;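 also: score merges 667 nm emission intensity with spot signal to noise over triplicate slides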
Epidermal growth factor receptor (Homo sapiens), sequence (P00533 whole entry, looked up): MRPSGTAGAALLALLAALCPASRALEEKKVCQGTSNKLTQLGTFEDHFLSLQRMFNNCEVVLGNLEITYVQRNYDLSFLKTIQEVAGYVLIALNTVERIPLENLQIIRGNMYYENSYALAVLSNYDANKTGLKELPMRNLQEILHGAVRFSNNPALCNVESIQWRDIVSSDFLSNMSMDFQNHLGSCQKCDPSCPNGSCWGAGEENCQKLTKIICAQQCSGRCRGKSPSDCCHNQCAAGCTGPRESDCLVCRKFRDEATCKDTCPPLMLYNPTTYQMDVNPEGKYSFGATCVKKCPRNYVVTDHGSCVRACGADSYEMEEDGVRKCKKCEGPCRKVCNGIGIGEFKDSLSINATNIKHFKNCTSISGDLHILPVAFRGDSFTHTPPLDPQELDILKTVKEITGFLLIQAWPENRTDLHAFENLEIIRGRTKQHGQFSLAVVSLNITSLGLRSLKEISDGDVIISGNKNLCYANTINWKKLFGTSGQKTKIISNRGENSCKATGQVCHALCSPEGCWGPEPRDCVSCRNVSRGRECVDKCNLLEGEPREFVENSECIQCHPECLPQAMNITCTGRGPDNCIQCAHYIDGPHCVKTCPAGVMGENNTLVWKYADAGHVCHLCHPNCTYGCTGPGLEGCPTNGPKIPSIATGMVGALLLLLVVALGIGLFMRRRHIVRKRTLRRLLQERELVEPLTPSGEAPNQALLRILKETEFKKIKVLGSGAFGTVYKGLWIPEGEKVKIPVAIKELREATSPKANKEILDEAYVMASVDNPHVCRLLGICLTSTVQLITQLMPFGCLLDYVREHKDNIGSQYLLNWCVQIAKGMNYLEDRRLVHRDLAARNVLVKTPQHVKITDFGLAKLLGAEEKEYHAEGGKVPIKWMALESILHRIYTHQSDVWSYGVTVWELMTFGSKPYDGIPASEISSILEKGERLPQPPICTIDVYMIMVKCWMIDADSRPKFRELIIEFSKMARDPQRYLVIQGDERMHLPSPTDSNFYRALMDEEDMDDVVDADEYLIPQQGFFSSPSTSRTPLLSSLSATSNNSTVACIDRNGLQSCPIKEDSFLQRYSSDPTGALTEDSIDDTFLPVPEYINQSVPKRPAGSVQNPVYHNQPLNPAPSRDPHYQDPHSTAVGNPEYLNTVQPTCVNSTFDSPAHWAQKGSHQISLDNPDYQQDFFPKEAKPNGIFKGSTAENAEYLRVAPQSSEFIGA

[8] = biological target: Follistatin-related protein 3 (Homo sapiens) (UniProt O95633); test: compounds binding follistatin-related protein 3 – biochemical, small-molecule microarray, 635 nm fluorescence, primary screen (AID 1105); settings: FSTL3 binding, higher = more signal;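 also: score merges emission near 667 nm and signal to noise per printed spot across three slides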
Follistatin-related protein 3 (Homo sapiens), sequence (O95633 whole entry, looked up): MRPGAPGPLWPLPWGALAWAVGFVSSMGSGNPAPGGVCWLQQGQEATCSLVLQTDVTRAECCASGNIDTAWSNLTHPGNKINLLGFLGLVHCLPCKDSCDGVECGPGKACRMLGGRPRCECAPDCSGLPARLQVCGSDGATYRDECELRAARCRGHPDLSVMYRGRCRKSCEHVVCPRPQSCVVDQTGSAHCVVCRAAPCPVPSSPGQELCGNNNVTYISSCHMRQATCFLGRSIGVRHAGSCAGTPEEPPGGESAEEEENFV

[9] = biological target: Dickkopf-related protein 1 (Homo sapiens) (UniProt O94907); test: small molecules binding DKK1 protein – biochemical, small-molecule microarray, 635 nm fluorescence scan, primary screen (AID 1106); settings: higher = more signal;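 also: score merges emission near 667 nm with signal to noise over three replicate slides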
Dickkopf-related protein 1 (Homo sapiens), sequence (O94907 whole entry, looked up): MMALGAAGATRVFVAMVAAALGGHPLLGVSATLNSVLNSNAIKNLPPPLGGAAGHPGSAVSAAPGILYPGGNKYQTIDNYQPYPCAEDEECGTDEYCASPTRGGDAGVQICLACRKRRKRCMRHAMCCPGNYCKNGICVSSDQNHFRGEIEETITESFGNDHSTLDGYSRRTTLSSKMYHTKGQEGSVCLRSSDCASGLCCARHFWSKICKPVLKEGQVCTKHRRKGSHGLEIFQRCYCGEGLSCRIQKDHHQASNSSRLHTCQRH

[10] = tested on: Inhibin beta A chain (activin A); test: small molecules binding activin A – biochemical, small-molecule microarray, 635 nm fluorescence scan, primary screen (AID 1107); settings: INHBA, higher = more signal;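 also: mouse activin A protein probed at 4.33 µg/mL on printed slides; score merges bound-protein fluorescence near 667 nm with spot signal-to-noise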

SMILES | composite z-score [1] | composite z-score [2] | composite z-score [3] | z-score [4] | composite z-score [5] | composite z-score [6] | composite z-score [7] | composite z-score [8] | composite z-score [9] | composite z-score [10]
Cc1cc(C)c(C(O)C2C=CC3C(=O)N(C)C(=O)C3N2Nc2ccccc2)c(C)c1 (stereo not given) | 1.13 | 1.84 | 0.796 | 0.55 (inactive) | 0.636 | 0.399 | 0.745 | 0.38 | 0.209 | 1.25
CC(=O)NCCCC[C@@H]1NC(=O)[C@@H]2C[C@H](C(=O)NCCCCN(C)C)[C@H](c3ccc(O)cc3)N2C1=O | -0.165 | -0.161 | 0.704 | -1.12 (inactive) | -0.117 | 0.0247 | -0.588 | -0.723 | 0.295 | -0.727
O=C1O[C@H](c2ccccc2)[C@H](c2ccccc2)N2[C@H]1[C@@H](C(=O)O)[C@]1(C(=O)Nc3ccc(C#CC4=CCCCC4)cc31)[C@H]2c1ccc(OCCO)cc1 | 1.43 | -0.211 | -0.701 | -0.248 (inactive) | 1.25 | 1.28 | 0.58 | 1.42 | 0.765 | 0.302
C[N+](C)(C)CCCCCCNC(=O)[C@H]1C[C@H]2C(=O)N3CCC[C@H]3C(=O)N2[C@H]1c1ccc(O)cc1 | 1.07 | -0.258 | -0.201 | -0.677 (inactive) | 0.205 | 0.196 | -0.278 | 0.196 | 0.744 | 1.03
C=C(C(=O)CC[C@H](OC(C)=O)c1ccc(OCCO)cc1)C(C)C | -0.478 | -0.267 | -0.906 | -3.58 (inactive) | 1.37 | -0.479 | 0.982 | 0.876 | 2.01 | -0.0025
CCCC[C@H]1OB(O)C[C@H]2C1=C(C)C[C@H]1C(=O)N(Cc3ccccc3)C(=O)[C@H]12 | 0.148 | -0.109 | -0.665 | 0.0984 (inactive) | 1.13 | 0.507 | 0.244 | 1.25 | 0.999 | 0.181
C=CC[C@@]1(C(=O)O)N=C(c2ccc(OCCCO)cc2)O[C@@H]1c1ccccc1N=[N+]=[N-] | 1.48 | 1.08 | 1.2 | 0.0828 (inactive) | 0.291 | 0.658 | -0.107 | 0.316 | -0.227 | 1.46
COC(=O)C[C@H]1O[C@]2(C(=O)N(Cc3ccccc3)c3ccc(NC(C)=O)cc32)[C@@H](C)[C@@H]1[Si](C)(C)c1ccc(OC)cc1 | 0.407 | -0.097 | -0.362 | -0.703 (inactive) | 0.802 | 0.985 | 0.474 | 0.719 | 0.599 | 0.25
O=C1O[C@@H](c2ccccc2)[C@@H](c2ccccc2)N2[C@@H](c3ccc(O)cc3)[C@]3(C(=O)Nc4ccc(C#CC5(O)CCCCCC5)cc43)[C@@H](C(=O)N3CCCCCCC3)[C@H]12 | 1.99 | 2.61 | 1.26 | -0.612 (inactive) | 1.51 | 1.38 | 1.83 | 1.53 | 2.49 | 1.86
CCCCC=C[C@@H](NC(=O)c1ccco1)c1ccccc1 | 0.276 | 0.373 | 0.557 | 0.808 (inactive) | 0.689 | -0.877 | 0.12 | 0.296 | 0.0504 | 0.809
COc1ccc(NN2C(C(O)c3ccc(OC)c(OCc4ccccc4)c3)C=CC3C(=O)N(C4CCCCC4)C(=O)C32)cc1 (stereo not given) | 0.897 | 0.686 | 0.627 | -0.306 (inactive) | 0.622 | 0.995 | 0.216 | 1 | -0.228 | 1.13
COC(=O)[C@@]1(Cc2ccc(OC)cc2)[C@H]2c3cc(C(=O)N4CCCC4)n(Cc4ccccn4)c3C[C@H]2CN1C(=O)c1ccccc1 | 0.987 | 1.33 | 1.3 | -3.17 (inactive) | 0.928 | 1.2 | -0.0442 | 0.182 | -0.899 | 0.673
Cc1ccc(S[C@]2(C(=O)NCC(C)C)CC(=O)N(Cc3ccccc3)[C@@H]2c2ccc(CO)cc2I)cc1 | 1.52 | 0.0143 | 0.388 | -0.531 (inactive) | 0.417 | 0.441 | 0.287 | 0.75 | 0.149 | 0.975
CCCCC(O)C1C=CC2C(=O)N(C3CCCCC3)C(=O)C2N1Nc1ccc(OC)cc1 (stereo not given) | 0.637 | 0.298 | 0.948 | -0.221 (inactive) | 0.517 | 1.28 | -0.0301 | 1.12 | -0.517 | 0.943
[N-]=[N+]=Nc1ccccc1C[C@]1(C(=O)NCCN2CCOCC2)N=C(c2ccc(OCCCO)cc2)O[C@H]1c1ccccc1 | 1.09 | 0.641 | 0.273 | 0.183 (inactive) | 0.484 | 1.31 | -0.117 | -0.391 | -0.019 | -0.16
CN(C)CCCCNC(=O)[C@H]1C[C@H]2C(=O)N[C@@H](Cc3ccccc3)C(=O)N2[C@H]1c1ccc(O)cc1 | 0.725 | -0.0299 | -0.0646 | -1.03 (inactive) | 1.4 | 1.2 | 0.425 | 1.39 | 1.5 | -0.44
